# In the supplement of paper PMC3334620:
# Whole data set: some 33,000 sequences, median “E-score (-0.5 to 0.5)” near -0.0014, cut for the highest 2% near 0.25. This excerpt belongs to a sample that is enriched for the highest values.
# Biological target: T1, Cad1 (UniProt P24813)
# T1 sequence: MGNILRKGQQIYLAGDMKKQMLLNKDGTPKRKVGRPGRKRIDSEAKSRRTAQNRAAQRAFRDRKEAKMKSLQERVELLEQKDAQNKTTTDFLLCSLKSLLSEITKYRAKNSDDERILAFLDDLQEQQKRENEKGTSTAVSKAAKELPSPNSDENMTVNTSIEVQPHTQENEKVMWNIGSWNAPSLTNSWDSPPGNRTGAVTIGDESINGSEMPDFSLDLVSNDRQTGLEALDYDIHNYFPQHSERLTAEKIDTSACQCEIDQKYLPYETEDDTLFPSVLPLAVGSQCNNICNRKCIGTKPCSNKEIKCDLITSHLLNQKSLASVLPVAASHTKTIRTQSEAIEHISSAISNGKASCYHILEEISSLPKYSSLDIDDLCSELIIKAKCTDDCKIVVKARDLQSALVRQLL
# Test: PBM E-score (8-mer binding enrichment) (E-score (-0.5 to 0.5)); higher = stronger / more preferred TF binding
# Conditions: protein concentration: 100 nM; construct: GST-full length
# In short: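 GST-tagged yeast TFs (full-length or DNA-binding domain) were made by PURExpress in vitro transcription/translation and applied at about 100-200 nM to universal all-10-mer Agilent arrays. The arrays were made double-stranded by primer extension, on fresh or once-stripped slides. Bound protein was detected with fluorescent anti-GST, and scans were normalised with masliner. Each ungapped eight-base word, pooled with its reverse complement, received an E-score (modified Wilcoxon-Mann-Whitney statistic) from the Universal PBM Analysis Suite.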
row,Sequence,PBM E-score
1,GGTAGTAA,-0.0434
2,AACGCGCT,0.0463
3,CCCAGCAA,-0.0856
4,AATGCATA,0.0741
5,TGTATTAA,-0.00939
6,CAGCGCTC,0.153
7,CGAACCGA,0.262
8,AGGGCACA,-0.116
9,GACAAGAA,0.0396
10,ATTTGTGC,0.148
11,AGCGCGAA,0.21
12,TTGACCAA,0.0548
13,GACACTGC,-0.0407
14,ATATATCA,0.134
15,GTATAATA,0.283
16,CCCCTATA,-0.144
17,CAATCGGA,0.259
18,CACTAGTA,0.0511
19,ACTCATTA,0.109
20,CGCAGCAC,0.0114
21,ATCGCGCG,0.282
22,CCCGTATC,-0.15

row,Sequence,PBM E-score
1,CCTCCATC,-0.237
2,CGGCACAA,-0.103
3,CACTTCGG,-0.0116
4,ACTGGAGG,0.0173
5,CATATATA,0.164
6,AGAACGCG,0.0894
7,CATGCCAG,-0.0523
8,ACTAATAC,0.301
9,AAATACTA,0.0416
10,GGTAATCA,0.203
11,ATATTAAG,0.115
12,CTCGTAAG,0.264
13,ATACATAC,-0.195
14,CGGGTTTC,0.179
15,GGCGCACA,0.00969
16,CGGGTTTA,-0.0209
17,AAATAATT,0.295
18,ACCAAGGC,-0.0921
19,TTGGTAAA,0.073
20,AACGAACG,0.0769
21,CATTTATA,0.021
22,GTGGACTA,0.144

row,Sequence,PBM E-score
1,AGCAGATC,0.256
2,CCAGTTTC,-0.155
3,TCTTACCA,-0.131
4,AAATATAC,-0.0915
5,CATATCAG,-0.00093
6,AGTAATCA,0.297
7,ATTGTCAG,0.306
8,ACACTTTA,0.0868
9,CTTCGCGA,0.143
10,GACACAGC,0.0664
11,TGATTACA,0.275
12,GCAGAGGA,0.0638
13,GATTACAA,0.294
14,GGTGCTGA,-0.0741
15,ATATGATA,0.285
16,AACCAGTG,-0.0556
17,CGTAATCA,0.336
18,AGCCGCTG,-0.0754
19,CATGTGCG,0.173
20,CTAAGCGA,0.0774
21,AATATTTA,0.213
22,TGCCGCCA,0.0461

row,Sequence,PBM E-score
1,GGGTGGCA,-0.124
2,ACATTTAG,-0.126
3,ATTATGTA,0.311
4,TATTTCAA,0.309
5,AGGCCAAT,-0.0024
6,CAGAGAGG,-0.329
7,ACGCTTTA,0.0919
8,ACGCATTG,-0.0523
9,AGGTCCGG,0.0244
10,GACATGTA,0.0721
11,AACGCACC,-0.0282
12,ACAAACAT,0.145
13,CTGATTTC,0.182
14,CATATCAA,0.259
15,CGCGCTTC,0.0321
16,CGCACACC,0.0191
17,ATTATCGG,0.0117
18,CACAAATC,0.126
19,ACTTACGG,0.0069
20,ACCACCAA,-0.0937
21,AATTATCT,0.282
